Measurements taken from PubChem BioAssay.
Calls of active or inactive are those of the source.

Tests used:
[1] = binders of probe aFSTL3 on microarray, primary screen, stem cell growth factor project, biochemical, small-molecule microarray, fluorescence 635/667 (AID 1064); conditions: higher = more signal;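 also: measures binding of the biotinylated anti-FSTL3 antibody to printed compounds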
[2] = binders from COS7 lysate, DM2A8 probe, primary screen, torsin A project, cell lysate, small-molecule microarray, fluorescence 635/667 (AID 1065); conditions: higher = more signal, COS7 lysate expressing mutant human TOR1A
[3] = binders of probe aFGF2 on microarray, primary screen, stem cell growth factor project, biochemical, small-molecule microarray, fluorescence 635/667 (AID 1067); conditions: higher = more signal;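 also: measures binding of biotinylated aFGF2 protein to printed compounds on slides; z-score merges feature fluorescence and signal-to-noise across triplicate slides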
[4] = binders of probe aFGF10 on microarray, primary screen, stem cell growth factor project, biochemical, small-molecule microarray, fluorescence 635/667 (AID 1071); conditions: higher = more signal;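 also: score merges 667 nm spot intensity and signal to noise from triplicate slides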
[5] = target: Neurogenic locus notch homolog protein 2 (Homo sapiens) (UniProt Q04721); experiment: Notch2 binders on small-molecule microarrays, primary screen, biochemical, small-molecule microarray, 635 nm fluorescence, stem cell growth factors (AID 1073); conditions: Notch2 binding, higher = more signal
[6] = target: Pro-neuregulin-1, membrane-bound isoform (Homo sapiens) (UniProt Q02297); experiment: NRG1 binders on small-molecule microarrays, primary screen, psychiatric disease protein project, biochemical, small-molecule microarray, fluorescence 635/667 (AID 1075); conditions: NRG1 binding, 635 nm fluorescence, higher = more signal;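 also: score combines 667 nm spot fluorescence with signal to noise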
[7] = tested on: Neuregulin-1 EGF-like domain; experiment: binders of neuregulin-1 EGF-like domain, primary screen, biochemical, small-molecule microarray, 635 nm fluorescence (AID 1081); conditions: small-molecule microarray binding, higher = more signal;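 also: binding of the protein to compounds printed on small-molecule microarray slides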
[8] = FRG1 promoter luciferase signal modulators, primary screen, FRG1 inhibition for FSHD, cell-based, C2C12 myotubes, firefly/Renilla luciferase, luminescence (AID 1084); conditions: higher = more signal, called active from +8 up or from −8 down
[9] = binders of probe aFST on microarray, primary screen, stem cell growth factor project, biochemical, small-molecule microarray, fluorescence 635/667 (AID 1086); conditions: higher = more signal;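 also: score merges 667 nm fluorescence with signal-to-noise of each printed compound spot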
[10] = binders of probe aHhip on microarray, primary screen, stem cell growth factor project, biochemical, small-molecule microarray, fluorescence 635/667 (AID 1087); conditions: higher = more signal;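 also: score merges spot fluorescence at 667nm with spot signal to noise ratio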
[11] = tested on: PRMT1 (protein arginine N-methyltransferase 1); experiment: PRMT1 binders on small-molecule microarrays, primary screen, biochemical, small-molecule microarray, 635 nm fluorescence (AID 1088); conditions: small-molecule microarray binding, higher = more signal;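 also: binding of Prmt1 protein to compounds spotted on small-molecule microarray slides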
[12] = yeast growth modulation, basal conditions, primary screen, YJM789 clinical isolate, OD600, 24 h (AID 1089);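 also: growth of clinical yeast isolate S. cerevisiae YJM 789 seeded 1000 cells per well; test concentration not given here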; conditions: S. cerevisiae YJM789 growth, higher = more signal, called active from +8 up or from −8 down
[13] = fission yeast growth modulation, primary screen, strain 972, OD600, 24 h, no modulator (AID 1090);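 also: basal condition with compound alone and no growth modifier present; test concentration not given here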; conditions: S. pombe 972 growth, higher = more signal, called active from +8 up or from −8 down
[14] = S. cerevisiae growth modulation with rapamycin, primary screen, strain BY4716, OD600, 96 h (AID 1091); conditions: higher = more signal, called active from +8 up or from −8 down; also: test concentration not given here
[15] = target: Torsin-1A-interacting protein 2 (Homo sapiens) (UniProt Q8NFQ8); experiment: LULL1 binders on small-molecule microarray, primary screen, cell lysate, human LULL1 lysate, 635/667 nm fluorescence (AID 1092); conditions: hLULL1 lysate binding, 635 nm fluorescence, higher = more signal;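 also: probe is lysate of COS7 cells overexpressing human LULL1; score merges per-feature 667 nm fluorescence with signal-to-noise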
[16] = E. coli growth modulation, two-sided OD650, primary screen, E. coli filamentation project, strain DRC41, 24 h (AID 1093); conditions: OD650, 24 h, higher = more signal, called active from +8 up or from −8 down;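 also: MC1000 strain lacking acrAB efflux and sulA so SOS filamentation is blocked; test concentration not given here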
[17] = small-molecule microarray binders of probe aLefty2, primary screen, biochemical, biotinylated probe, 635/667 nm fluorescence (AID 1094); conditions: higher = more signal;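 also: score merges spot fluorescence near 667 nm with spot signal-to-noise ratio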
[18] = tested on: Noggin (protein binding on small-molecule microarray); experiment: Noggin binders on small-molecule microarray, primary screen, biochemical, 635/667 nm fluorescence (AID 1095); conditions: 635 nm fluorescence, higher = more signal;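 also: score merges 667 nm feature fluorescence with signal to noise over triplicate slides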
[19] = target: Neurogenic locus notch homolog protein 3 (Homo sapiens) (UniProt Q9UM47); experiment: NOTCH3 binders on small-molecule microarray, primary screen, biochemical, 635/667 nm fluorescence (AID 1096); conditions: NOTCH3 binding, 635 nm fluorescence, higher = more signal
[20] = small-molecule microarray binders of probe aEGFR, primary screen, biochemical, biotinylated probe, 635/667 nm fluorescence (AID 1097); conditions: higher = more signal;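 also: probe is a biotinylated anti-EGFR antibody binding compounds printed on slides; score combines fluorescence near 667 nm and signal to noise of each spot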

Chain of Neurogenic locus notch homolog protein 2 (Homo sapiens) (Q04721 whole entry, looked up, canonical isoform): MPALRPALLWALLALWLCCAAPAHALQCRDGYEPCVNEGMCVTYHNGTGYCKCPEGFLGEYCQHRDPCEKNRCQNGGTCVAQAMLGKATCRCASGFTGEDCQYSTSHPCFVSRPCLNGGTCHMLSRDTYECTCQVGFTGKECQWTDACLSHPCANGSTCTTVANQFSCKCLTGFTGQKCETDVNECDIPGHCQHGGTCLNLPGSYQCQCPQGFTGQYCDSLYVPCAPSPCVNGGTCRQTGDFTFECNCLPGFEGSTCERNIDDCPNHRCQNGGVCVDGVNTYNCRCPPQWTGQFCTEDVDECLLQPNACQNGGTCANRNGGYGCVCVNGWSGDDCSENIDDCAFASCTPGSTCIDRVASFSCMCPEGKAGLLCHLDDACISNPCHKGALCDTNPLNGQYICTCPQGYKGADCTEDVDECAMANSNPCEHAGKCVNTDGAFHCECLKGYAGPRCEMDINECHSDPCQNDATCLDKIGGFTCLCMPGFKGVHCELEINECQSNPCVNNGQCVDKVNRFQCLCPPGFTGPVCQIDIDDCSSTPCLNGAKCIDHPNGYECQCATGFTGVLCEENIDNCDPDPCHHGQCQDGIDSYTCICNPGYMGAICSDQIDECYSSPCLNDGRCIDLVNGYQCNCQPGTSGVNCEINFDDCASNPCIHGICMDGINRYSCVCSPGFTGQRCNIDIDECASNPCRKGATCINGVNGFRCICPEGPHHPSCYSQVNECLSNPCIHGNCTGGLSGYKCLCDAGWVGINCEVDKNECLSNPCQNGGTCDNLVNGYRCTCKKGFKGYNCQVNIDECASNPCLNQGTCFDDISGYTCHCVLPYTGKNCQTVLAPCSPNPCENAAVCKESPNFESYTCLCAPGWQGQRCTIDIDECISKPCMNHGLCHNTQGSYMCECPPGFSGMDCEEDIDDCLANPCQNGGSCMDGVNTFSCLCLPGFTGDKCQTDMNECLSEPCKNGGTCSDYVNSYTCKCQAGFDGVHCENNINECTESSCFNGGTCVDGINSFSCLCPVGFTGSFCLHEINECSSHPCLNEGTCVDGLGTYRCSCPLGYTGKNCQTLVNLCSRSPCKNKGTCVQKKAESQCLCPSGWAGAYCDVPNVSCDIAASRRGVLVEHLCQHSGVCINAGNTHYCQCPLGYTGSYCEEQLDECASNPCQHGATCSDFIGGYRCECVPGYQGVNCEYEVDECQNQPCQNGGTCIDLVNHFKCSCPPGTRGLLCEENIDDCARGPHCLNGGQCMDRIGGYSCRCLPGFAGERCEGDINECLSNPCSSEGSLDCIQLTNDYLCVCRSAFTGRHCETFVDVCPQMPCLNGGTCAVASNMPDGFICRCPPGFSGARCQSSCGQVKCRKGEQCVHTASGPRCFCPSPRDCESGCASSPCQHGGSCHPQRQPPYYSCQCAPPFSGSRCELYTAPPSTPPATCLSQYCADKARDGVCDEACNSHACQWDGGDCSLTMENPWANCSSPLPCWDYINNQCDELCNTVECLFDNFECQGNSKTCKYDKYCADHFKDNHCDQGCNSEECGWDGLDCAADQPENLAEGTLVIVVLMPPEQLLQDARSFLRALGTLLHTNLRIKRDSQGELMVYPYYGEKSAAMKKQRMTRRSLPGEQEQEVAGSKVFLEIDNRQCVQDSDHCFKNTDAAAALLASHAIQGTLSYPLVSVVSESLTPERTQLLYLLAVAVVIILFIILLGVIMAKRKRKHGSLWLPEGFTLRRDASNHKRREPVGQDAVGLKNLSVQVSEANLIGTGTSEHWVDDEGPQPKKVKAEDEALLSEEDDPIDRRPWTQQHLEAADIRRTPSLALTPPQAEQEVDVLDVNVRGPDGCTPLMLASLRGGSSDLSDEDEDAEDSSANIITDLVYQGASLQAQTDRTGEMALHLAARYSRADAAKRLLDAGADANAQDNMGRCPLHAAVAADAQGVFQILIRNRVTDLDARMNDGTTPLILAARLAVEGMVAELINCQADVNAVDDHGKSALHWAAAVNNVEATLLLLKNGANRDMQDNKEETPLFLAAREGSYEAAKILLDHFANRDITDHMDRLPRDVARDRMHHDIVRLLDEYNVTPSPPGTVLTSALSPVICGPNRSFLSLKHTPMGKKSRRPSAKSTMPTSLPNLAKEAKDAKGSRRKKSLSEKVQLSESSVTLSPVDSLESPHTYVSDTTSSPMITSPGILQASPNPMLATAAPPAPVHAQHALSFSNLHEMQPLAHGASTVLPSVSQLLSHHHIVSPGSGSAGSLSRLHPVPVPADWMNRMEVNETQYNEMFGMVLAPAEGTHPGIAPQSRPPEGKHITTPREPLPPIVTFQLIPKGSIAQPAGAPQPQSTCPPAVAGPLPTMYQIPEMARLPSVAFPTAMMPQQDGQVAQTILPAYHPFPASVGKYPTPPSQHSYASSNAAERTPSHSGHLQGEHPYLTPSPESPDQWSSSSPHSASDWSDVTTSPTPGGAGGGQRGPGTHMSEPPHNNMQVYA
Chain of Neurogenic locus notch homolog protein 3 (Homo sapiens) (Q9UM47 whole entry, looked up): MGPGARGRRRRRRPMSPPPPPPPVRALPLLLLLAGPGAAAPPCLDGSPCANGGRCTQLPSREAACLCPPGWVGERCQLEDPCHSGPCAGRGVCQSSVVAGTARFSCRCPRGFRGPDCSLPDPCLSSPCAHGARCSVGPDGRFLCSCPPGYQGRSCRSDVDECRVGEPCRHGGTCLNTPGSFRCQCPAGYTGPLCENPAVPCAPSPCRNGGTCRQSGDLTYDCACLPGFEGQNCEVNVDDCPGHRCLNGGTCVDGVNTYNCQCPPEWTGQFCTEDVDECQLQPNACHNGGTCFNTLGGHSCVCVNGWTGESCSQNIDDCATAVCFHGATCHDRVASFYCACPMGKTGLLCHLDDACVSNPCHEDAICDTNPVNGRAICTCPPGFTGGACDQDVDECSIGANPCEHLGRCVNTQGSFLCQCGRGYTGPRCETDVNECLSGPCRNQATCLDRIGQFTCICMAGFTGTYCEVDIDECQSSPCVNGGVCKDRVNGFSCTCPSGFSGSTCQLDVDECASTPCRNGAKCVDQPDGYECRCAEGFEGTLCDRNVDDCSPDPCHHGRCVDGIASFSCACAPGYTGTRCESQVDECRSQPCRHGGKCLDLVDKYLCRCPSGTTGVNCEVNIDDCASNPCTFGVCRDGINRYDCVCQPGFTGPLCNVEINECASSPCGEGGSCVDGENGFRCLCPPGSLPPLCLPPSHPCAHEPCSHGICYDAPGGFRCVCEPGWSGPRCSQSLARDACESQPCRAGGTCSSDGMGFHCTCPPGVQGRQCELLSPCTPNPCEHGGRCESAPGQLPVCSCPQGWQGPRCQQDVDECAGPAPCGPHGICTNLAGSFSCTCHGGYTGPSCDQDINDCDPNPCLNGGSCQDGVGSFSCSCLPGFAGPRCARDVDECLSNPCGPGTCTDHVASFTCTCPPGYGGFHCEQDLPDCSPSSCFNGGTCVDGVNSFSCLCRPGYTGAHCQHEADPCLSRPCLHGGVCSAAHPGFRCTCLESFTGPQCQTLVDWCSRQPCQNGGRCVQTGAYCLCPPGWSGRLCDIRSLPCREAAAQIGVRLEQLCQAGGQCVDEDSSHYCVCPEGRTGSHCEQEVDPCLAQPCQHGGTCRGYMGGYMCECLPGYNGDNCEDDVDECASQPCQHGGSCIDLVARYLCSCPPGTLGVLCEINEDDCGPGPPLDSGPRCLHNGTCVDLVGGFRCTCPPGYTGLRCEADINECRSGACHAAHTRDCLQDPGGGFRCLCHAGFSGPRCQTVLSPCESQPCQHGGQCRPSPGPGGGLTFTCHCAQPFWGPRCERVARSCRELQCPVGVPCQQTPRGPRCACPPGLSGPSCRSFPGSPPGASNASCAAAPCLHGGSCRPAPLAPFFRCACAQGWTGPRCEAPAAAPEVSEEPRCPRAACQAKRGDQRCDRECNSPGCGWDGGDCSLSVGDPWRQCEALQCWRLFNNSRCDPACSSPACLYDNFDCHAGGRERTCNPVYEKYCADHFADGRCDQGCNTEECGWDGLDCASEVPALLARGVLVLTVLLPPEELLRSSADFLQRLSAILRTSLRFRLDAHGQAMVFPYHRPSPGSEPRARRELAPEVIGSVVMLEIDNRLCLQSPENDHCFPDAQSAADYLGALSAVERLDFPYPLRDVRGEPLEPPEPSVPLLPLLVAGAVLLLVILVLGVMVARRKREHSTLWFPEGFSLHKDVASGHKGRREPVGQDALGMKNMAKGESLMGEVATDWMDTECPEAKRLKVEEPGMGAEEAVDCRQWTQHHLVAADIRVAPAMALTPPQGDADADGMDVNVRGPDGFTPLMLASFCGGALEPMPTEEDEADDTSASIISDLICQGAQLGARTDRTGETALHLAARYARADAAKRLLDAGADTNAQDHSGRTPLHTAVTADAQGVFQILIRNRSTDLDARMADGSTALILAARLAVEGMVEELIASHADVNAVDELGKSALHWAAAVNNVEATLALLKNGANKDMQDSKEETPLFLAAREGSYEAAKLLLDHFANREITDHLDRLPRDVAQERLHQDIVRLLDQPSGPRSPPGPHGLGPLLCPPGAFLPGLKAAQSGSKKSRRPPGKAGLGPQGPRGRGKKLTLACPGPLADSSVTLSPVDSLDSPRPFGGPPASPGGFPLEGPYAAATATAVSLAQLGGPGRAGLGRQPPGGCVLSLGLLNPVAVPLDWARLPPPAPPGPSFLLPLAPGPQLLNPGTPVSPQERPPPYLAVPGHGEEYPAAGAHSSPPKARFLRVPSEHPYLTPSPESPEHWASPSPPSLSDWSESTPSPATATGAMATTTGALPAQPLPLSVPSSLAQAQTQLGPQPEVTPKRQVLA

SMILES	composite z-score [1]	composite z-score [2]	composite z-score [3]	composite z-score [4]	composite z-score [5]	composite z-score [6]	composite z-score [7]	z-score [8]	composite z-score [9]	composite z-score [10]	composite z-score [11]	z-score [12]	z-score [13]	z-score [14]	composite z-score [15]	z-score [16]	composite z-score [17]	composite z-score [18]	composite z-score [19]	composite z-score [20]
O=C(NCc1ccc(F)cc1)[C@H]1C[C@H]2C(=O)N3CCC[C@H]3C(=O)N2[C@H]1c1ccc(O)cc1	0.883	-0.554	-0.195	-0.216	-0.428	0.192	0.49	-0.29 (inactive)	-0.819	-0.0772	0.0679	-1.04 (inactive)	-1.47 (inactive)	0.164 (inactive)	-0.296	2.41 (inactive)	-0.0963	-0.139	-0.484	-0.169
COCCOC(=O)N1C(=O)[C@@]2(c3cc(C#Cc4ccc(OC)cc4)ccc31)[C@H](c1ccc(OCCO)cc1)N1[C@H](c3ccccc3)[C@H](c3ccccc3)OC(=O)[C@H]1[C@@H]2C(=O)NC[C@H](O)c1ccccc1	1.48	0.628	0.005	0.703	1.15	0.455	1.2	0.848 (inactive)	0.919	0.28	1.5	3.3 (inactive)	2.29 (inactive)	7.99 (inactive)	2.31	0.0136 (inactive)	0.3	0.729	1.1	0.259
CO[C@H]1O[C@H](CO)[C@@H](OC(=O)Nc2ccccc2-c2ccccc2)[C@H](OC(=O)Nc2ccccc2)[C@H]1OC(=O)Nc1ccccc1	0.164	0.514	-0.0067	1.25	1.48	1.55	1.33	1.66 (inactive)	0.941	-0.0237	1.54	1.81 (inactive)	1.21 (inactive)	5.33 (inactive)	3.12	0.517 (inactive)	0.208	1.2	1.1	0.0903
C=C(CCCC)C(=O)CC[C@H](OC(=O)c1ccccc1-c1ccccc1C(=O)O)c1ccc(OCCO)cc1	-0.441	1.06	-0.0876	0.315	-0.181	1.13	1.19	-0.62 (inactive)	0.393	-0.236	0.636	-0.338 (inactive)	-1.48 (inactive)	-1.88 (inactive)	1.65	0.836 (inactive)	-0.0563	1.43	0.171	-0.0197
COC(=O)[C@@]1(Cc2ccccc2)[C@H]2c3cc(C(=O)N(C)C)n(CCSC(=N)N)c3C[C@H]2CN1C(=O)c1ccccc1	-0.0908	-0.512	0.243	-0.248	-0.175	1.28	1.04	0.453 (inactive)	0.319	0.0401	0.265	0.485 (inactive)	1.12 (inactive)	0.102 (inactive)	2.05	-0.0906 (inactive)	0.169	-0.699	-0.0995	-0.112
O=C1NC(=O)C2C1C=CC(C(O)c1ccc(B(O)O)cc1)N2Nc1ccc(Cl)cc1Cl (stereo not given)	-0.144	-0.397	-0.0095	0.454	1.11	1.16	0.955	0.402 (inactive)	0.514	-0.0645	-0.201	1.33 (inactive)	-0.229 (inactive)	0.715 (inactive)	1.71	-0.758 (inactive)	0.126	-0.255	0.287	-0.0238
CC(C)N1C(=O)c2ccccc2[C@](C)(C(=O)NCC(F)(F)F)[C@@H]1c1ccc(CO)cc1	0.531	-0.226	-0.0698	-1	-0.334	0.583	0.107	-0.229 (inactive)	-0.299	-0.105	-0.42	-0.337 (inactive)	-0.837 (inactive)	-0.674 (inactive)	1.64	0.537 (inactive)	0.146	-1.4	-0.445	-0.179
CC(C)NC(=O)[C@@H]1c2ccccc2C(=O)N(Cc2ccc(OC(F)(F)F)cc2)[C@H]1c1ccc(CO)cc1	0.33	-0.0722	0.242	0.625	1.05	0.765	1	-1.05 (inactive)	1.35	2.21	1.54	0.0263 (inactive)	-1.24 (inactive)	-1.51 (inactive)	2.67	-1.48 (inactive)	0.734	0.756	1.11	0.587
CC(C)C(O)C1C=CC2C(=O)NC(=O)C2N1Nc1ccccn1 (stereo not given)	0.359	-0.103	-0.0502	0.138	0.926	0.306	1.1	0.944 (inactive)	0.547	0.151	0.522	1.02 (inactive)	1.68 (inactive)	0.56 (inactive)	1.92	-0.847 (inactive)	0.0894	-0.0878	0.301	-0.109
CC1=C([C@H](O)CCc2ccccc2)[C@H](CO)n2c(=O)n(-c3ccccc3)c(=O)n2C1	-0.312	-0.322	-0.159	0.0052	-0.371	-0.355	-0.56	-0.973 (inactive)	-0.429	-0.236	-0.0416	-1.02 (inactive)	-1.03 (inactive)	-0.539 (inactive)	-0.478	1.87 (inactive)	-0.355	0.0865	-0.696	-0.211
O=C1O[C@@H](c2ccccc2)[C@@H](c2ccccc2)N2[C@@H](c3ccc(OCCO)cc3)[C@]3(C(=O)Nc4ccc(C#CCCO)cc43)[C@@H](C(=O)O)[C@H]12	1.47	0.431	0.213	0.749	0.882	1.46	1.24	-1.75 (inactive)	1.9	0.102	1.53	0.659 (inactive)	0.799 (inactive)	-0.261 (inactive)	2.68	0.543 (inactive)	1.03	1.31	1.04	0.853
C=C(COC)C(=O)CC[C@@H](OC(C)=O)c1ccccc1OCCO	-0.215	-0.0765	-0.102	1.39	-0.54	0.695	0.326	0.151 (inactive)	0.406	-0.0994	1.34	-1.89 (inactive)	-3.27 (inactive)	-1.51 (inactive)	1.76	0.732 (inactive)	-0.117	1.11	0.784	-0.0382
COc1cc(CO)cc(I)c1O[C@H]1C=C(C(=O)NCCO)C[C@@H](NC2CCCCCC2)[C@@H]1O	-0.606	0.174	-0.0114	0.998	0.618	-0.0274	0.716	0.999 (inactive)	-0.0564	-0.0994	1.53	0.543 (inactive)	-8.18 (active)	-0.397 (inactive)	1.86	1.37 (inactive)	-0.166	1.22	1.01	-0.0564
COc1ccc([Si](C)(C)[C@@H]2[C@@H](CC(=O)N(CCO)Cc3ccccc3)O[C@]3(C(=O)N(Cc4ccc(I)cc4)c4ccccc43)[C@H]2C)cc1	0.44	1.2	-0.0403	0.0554	0.512	0.136	0.83	-2.04 (inactive)	0.621	1	1.55	0.383 (inactive)	1.53 (inactive)	2.57 (inactive)	-0.0159	1.26 (inactive)	0.408	1.63	1.12	0.338
COC(=O)[C@]1(Cc2ccccc2)N=C(c2ccc(OCCCO)cc2)O[C@@H]1c1ccccc1CN=[N+]=[N-]	0.278	-0.235	-0.0266	-0.214	0.582	0.718	1.29	1.48 (inactive)	0.693	-0.134	1.56	0.738 (inactive)	0.237 (inactive)	34.8 (active)	2.34	-0.156 (inactive)	0.0647	0.615	0.399	-0.0967
COCCOC(=O)N1C(=O)[C@@]2(c3cc(C#CC4(O)CCCCCC4)ccc31)[C@H](c1ccc(O)cc1)N1[C@H](c3ccccc3)[C@H](c3ccccc3)OC(=O)[C@H]1[C@@H]2C(=O)N1CCCCCCC1	2.85	0.567	0.0059	0.83	0.547	0.903	1.15	-0.0559 (inactive)	2.06	1.39	1.55	-0.016 (inactive)	0.056 (inactive)	0.367 (inactive)	2.09	0.709 (inactive)	0.189	1.3	1.06	0.0896
C=C(CCCC)C(=O)CC[C@@H](OC(=O)c1ccccc1-c1ccccc1C(=O)O)c1ccccc1OCCO	-0.173	0.222	-0.0566	0.803	-0.0697	-0.0918	0.0551	-0.39 (inactive)	-0.501	0.0373	1.23	-0.576 (inactive)	-1.19 (inactive)	-1.61 (inactive)	-0.583	0.306 (inactive)	-0.146	1.2	0.48	-0.178
C[C@]1(C(=O)O)c2ccccc2C(=O)N(Cc2cc(F)cc(C(F)(F)F)c2)[C@H]1c1ccc(CO)cc1	-0.25	-0.205	-0.0887	0.0859	0.361	0.233	0.936	-0.163 (inactive)	0.436	-0.268	0.413	-0.994 (inactive)	-1.3 (inactive)	-1.9 (inactive)	1.64	0.581 (inactive)	-0.153	1.04	0.137	-0.115
CC(C)OC(=O)CC(=O)CC(O)c1cccc([N+](=O)[O-])c1 (stereo not given)	0.62	1.22	-0.0028	0.376	0.546	0.334	0.947	-1 (inactive)	0.815	-0.305	1.09	-4.2 (inactive)	-1.84 (inactive)	-2.74 (inactive)	1.64	0.305 (inactive)	-0.186	-0.164	0.83	-0.0215
CC(=O)OCC1C2CC[C@H]3C(OCc4ccc(F)cc4C(F)(F)F)OC[C@]4(C)[C@H]3C2=C(CN4C(=O)OC(C)(C)C)[C@H](C)C1COC(C)=O (stereo not given in full)	0.496	1.4	-0.0336	0.363	0.101	0.823	0.783	1.06 (inactive)	0.579	0.141	-0.025	1.56 (inactive)	2.04 (inactive)	1.15 (inactive)	1.35	-1.36 (inactive)	0.054	1.2	-0.439	-0.0512
